Assay outcomes from PubChem.
JMJD2A Tudor inh = qHTS Assay for Inhibitors of JMJD2A-Tudor Domain | Lysine-specific demethylase 4A (Homo sapiens), O75164 | AlphaScreen JMJD2A-Tudor / H3K4me3 peptide binding | Potency, µM (doses to about 114 µM), hits mostly inhibitors | hit rate 4.4% among 390,000 | AID 504339, 2011; further: nearly all actives have a fitted effect of over 50% in size
Target sequence (O75164 whole entry, looked up, the tested form may be a part): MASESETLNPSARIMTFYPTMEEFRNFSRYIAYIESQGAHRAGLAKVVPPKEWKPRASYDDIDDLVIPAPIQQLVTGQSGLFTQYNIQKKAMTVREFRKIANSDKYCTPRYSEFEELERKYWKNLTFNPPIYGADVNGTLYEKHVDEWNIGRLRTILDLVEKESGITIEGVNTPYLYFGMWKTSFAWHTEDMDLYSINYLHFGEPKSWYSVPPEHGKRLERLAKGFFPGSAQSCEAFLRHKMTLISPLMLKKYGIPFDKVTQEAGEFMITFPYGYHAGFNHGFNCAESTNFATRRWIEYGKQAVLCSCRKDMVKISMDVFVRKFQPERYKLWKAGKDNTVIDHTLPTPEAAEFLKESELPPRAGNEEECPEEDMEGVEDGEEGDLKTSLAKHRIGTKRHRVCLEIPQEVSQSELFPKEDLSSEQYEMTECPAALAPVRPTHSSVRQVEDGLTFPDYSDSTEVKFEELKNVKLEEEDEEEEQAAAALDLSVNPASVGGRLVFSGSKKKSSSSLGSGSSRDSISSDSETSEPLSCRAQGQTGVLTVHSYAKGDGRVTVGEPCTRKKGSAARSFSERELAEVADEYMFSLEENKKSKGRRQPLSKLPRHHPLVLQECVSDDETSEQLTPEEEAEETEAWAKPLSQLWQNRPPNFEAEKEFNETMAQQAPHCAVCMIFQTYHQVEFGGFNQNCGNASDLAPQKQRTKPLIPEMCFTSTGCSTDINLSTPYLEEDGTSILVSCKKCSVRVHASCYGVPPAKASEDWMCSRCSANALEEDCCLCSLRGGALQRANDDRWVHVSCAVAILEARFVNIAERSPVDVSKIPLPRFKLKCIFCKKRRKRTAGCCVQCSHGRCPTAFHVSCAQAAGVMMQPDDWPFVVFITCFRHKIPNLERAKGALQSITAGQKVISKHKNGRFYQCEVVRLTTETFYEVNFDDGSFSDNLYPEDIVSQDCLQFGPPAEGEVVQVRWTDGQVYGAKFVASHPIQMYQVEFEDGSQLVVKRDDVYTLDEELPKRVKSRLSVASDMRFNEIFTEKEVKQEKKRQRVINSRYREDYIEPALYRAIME
BAZ2B block = qHTS Assay for Inhibitors of BAZ2B. AID 504333, 2011. AlphaScreen BAZ2B-H3K14Ac peptide displacement. Potency, µM (doses to about 114 µM), most hits filed as inhibitors. hit rate 4.4% among 360,000. Bromodomain adjacent to zinc finger domain protein 2B (Homo sapiens), Q9UIF8; further: nearly all actives have a fitted effect of over 60% in size
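BAZ2B (50 nM) with biotin-H3(5-23)K14Ac peptide (50 nM) in PBS pH 7.4, 0.01% Tween-20, preformed 30 min, then compound 30 min at room temperature; top concentration 110uM. AlphaScreen streptavidin donor/nickel chelate acceptor beads (10 ug/mL final), 20 min dark, signal read.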
HP1b chromo inh = HTS for Inhibitors of HP1-beta Chromodomain Interactions with Methylated Histone Tails | AID 540317, 2011 | Potency, µM (highest dose often 114 µM), actives largely listed as inhibitors | Chromobox protein homolog 1 (Homo sapiens), P83916 | AlphaScreen HP1-beta / biotin-H3K9me3 peptide binding | hit rate 0.56% among 390,000; further: nearly all actives have a fitted effect of over 70% in size
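Compound inhibition of the preformed complex between 50 nM HP1-beta and 50 nM biotinylated H3K9me3 peptide was read by AlphaScreen. Buffer was PBS pH 7.4 with 0.01% Tween-20. Incubations ran 30 min at room temperature, with 10 ug/mL donor/acceptor beads.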
L3MBTL1 inh = qHTS Assay for the Inhibitors of L3MBTL1 | Potency, µM (series often up to 57.1 µM), hits mostly inhibitors | Lethal(3)malignant brain tumor-like protein 1 (Homo sapiens), Q9Y468 | hit rate 0.66% among 230,000 | AlphaScreen L3MBTL1–H3K9me1 peptide binding | AID 485360, 2010; further: nearly all actives have a fitted effect of over 60% in size
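Read-out is AlphaScreen signal from streptavidin donor and nickel chelate acceptor beads (10 ug/mL final each) bridging L3MBTL1 (50 nM) and biotinylated K9-monomethylated H3(1-15) peptide (75 nM), after 30 min compound exposure at room temperature.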
G9a block = qHTS Assay for Inhibitors of Histone Lysine Methyltransferase G9a | G9a H3K9 monomethylation, AlphaScreen, 2 h | Potency, µM (series often up to 102 µM), hits mostly inhibitors | AID 504332, 2011 | hit rate 8.8% among 350,000 | Histone-lysine N-methyltransferase EHMT2 (Homo sapiens), Q96KQ7; further: nearly all actives have a fitted effect of over 75% in size
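Quantitative HTS format: methyltransferase activity on a biotin-tagged H3K9 peptide is measured by AlphaScreen, using a rabbit anti-monomethyl-H3K9 antibody with streptavidin donor and anti-IgG acceptor beads. Final levels are 20 nM enzyme, 500 nM peptide, 20 uM SAM; 2 h RT.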
Sfp PPTase inh = qHTS Assay for Inhibitors of Bacillus subtilis Sfp phosphopantetheinyl transferase (PPTase); Biochemical Sfp PPTase activity, qHTS; Potency, µM, usual class: inhibitors; hit rate 3.5% among 310,000;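 further: the enzyme is Sfp with the accession as filed and its product quenches rhodamine fluorescence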
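With Hepes-Na pH 7.6 buffer containing 10 mM MgCl2, Sfp (15 nM) modified BHQ-2-YbbR (12.5 uM) using rhodamine-CoA (5 uM). Two reads 30 minutes apart at 525/598 nm yielded each well's rate.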
Numbers stand for hits; n = inactive; u = inconclusive; x = not tested or not shown; [ ] = remark or other dose. The list is not random: actives were taken first. Their share in the collection is about 12%. The call rests on the fitted dose curve; in most records, active means well fitted curve in the direction sought with a large enough effect; inconclusive means small, poorly fitted or top-dose-only effect, or another doubt; inactive means no such curve, though single readings can be large; an effect the other way counts as inactive or inconclusive.

SMILES	JMJD2A Tudor inh	BAZ2B block	HP1b chromo inh	L3MBTL1 inh	G9a block	Sfp PPTase inh
O=C(O)CCCN1C(=O)C(=O)/C(=C(/O)c2ccc(Cl)cc2)C1c1ccccc1 (stereo unspecified)	u	n	n	n	u	n
CCOc1ccc(CN2CCN(S(=O)(=O)c3ccc(Cl)cc3)CC2)cc1	u	n	n	x	2.24µM	x
CCn1c(=N)c(C(=O)NCc2ccccc2)cc2c(=O)n3cc(C)ccc3nc21	n	n	n	x	n	x
COc1ccc(Cn2c(NCC(C)C)nc3c2c(=O)n(C)c(=O)n3C)cc1	n	n	n	x	n	x
COc1ccc(CN2CCN(c3cccc(C)c3C)CC2)cc1OC	n	56µM	n	x	11µM	n
O=C(CCSCc1cccc(Cl)c1)NCc1ccccc1Cl	n	n	n	x	n	x
COc1ccc2c(c1)NC(C)(C)C=C2C	63.1µM	39.8µM	44.7µM	n	39.8µM	u
Cn1cnc([N+](=O)[O-])c1N=C(N)N	n	n	n	n	n	n
COc1ccc(N2CCN(C(CNS(=O)(=O)c3ccc(OC)c(C)c3)c3ccco3)CC2)cc1 (stereo unspecified)	25µM	25µM	u	x	7.9µM	x
N#C/C(=C\c1ccc(N2CCOCC2)o1)C(=O)NCCc1ccccc1	n	n	n	n	32µM	n
CC(=O)O[C@]1(C(C)=O)CC[C@@H]2[C@@H]3C=C(Cl)C4=CC(=O)[C@H]5C[C@@H]5[C@]4(C)[C@H]3CC[C@]21C	x	x	x	x	n[21.5 µM]	n
Cc1onc(-c2ccccc2)c1C(=O)NC(=S)Nc1sc2c(c1C#N)CCC(C)C2 (stereo unspecified)	n	u	n	n	3.5µM	n
CCc1nnc(NC(=O)CSc2nc(-c3ccc(OC)cc3)ns2)s1	n	n	n	n	u	n
O=[N+]([O-])c1ccc(CN2CCN(c3ccccc3Cl)CC2)o1	22.4µM	50.1µM	u	n	28.2µM	u
CC(C)CNC(=O)C(=O)NNC(=O)c1ccco1	n[11.4 µM]	u	n	n	11µM	n
CC(C)CCNC(=O)c1cccc(Nc2nc3ccccc3n3nnnc23)c1	n	n	n	x	n	x
Cc1ccc2c(c1)cc1c(=O)n(CC(=O)NCc3ccco3)nc(C)n12	n	n	n	x	n	x
CC(O)C(O)C(O)C(O)C1NCCS1 (stereo unspecified)	n	n	n	n	u	n
CC1CN(C(=S)Nc2cccc(Cl)c2)CC(C)O1 (stereo unspecified)	n	n	n	n	x	n
CC(=O)N1CCC2(CCCN(c3ccc(-c4ccccc4)cc3)C2)CC1	x	x	x	x	n[12.7 µM]	u
CCc1nc2nc(C)c(NS(=O)(=O)c3ccc(F)cc3)c(=O)n2[nH]1	n	n	n	x	25.1µM	n
N#C/C(=C\c1ccc(N2CCOCC2)o1)C(=O)NCC1CCCO1 (stereo unspecified)	n	n	n	n	x	n
COc1cc(C(=O)NCC(=O)N/N=C/c2ccc(-c3cccc([N+](=O)[O-])c3)o2)cc(OC)c1OC	n	n	n	x	10µM	n
COc1ccc(-c2csc(NC(=O)c3ccccc3NS(=O)(=O)c3ccc(F)c(F)c3)n2)cc1	56µM	45µM	u	n	n[12.7 µM]	n
COc1ccc(/C=C/c2cc(=O)c3cc(Cl)ccc3o2)cc1	n	n	n	n	u	50.1µM
SMILES	JMJD2A Tudor inh	BAZ2B block	HP1b chromo inh	L3MBTL1 inh	G9a block	Sfp PPTase inh
O=C1CN(C(=O)COC(=O)/C=C/c2ccco2)c2ccccc2N1	n	u	n	n	45µM	n
O=C(O)COc1ccc(Br)cc1/C=N/O	n	u	n	u	56.2µM	n
c1ccc(-c2ncc3ccccn23)cc1	n	n	n	n	79.4µM	15.8µM
Cc1ccc(C(=O)OC/C(O)=C(\C#N)c2nc3ccccc3[nH]2)cc1S(=O)(=O)N1CCOCC1	n	n	n	n	n	n
O=C(CN(CCc1ccccc1)S(=O)(=O)c1ccccc1)NCc1ccc(Cl)cc1	n	n	n	x	n	x
Cc1ccc(OCC(=O)NNC(=O)c2cccnc2)cc1C	n	n	n	n	x	n
CCCC(=O)Nc1ccc(-c2nc3ncccc3o2)cc1C	n	n	n	x	n	x
N#CC(C#N)=C1C=CC=CN1/C(=C\c1ccco1)C(=O)c1ccc(Br)cc1	u	u	n	n	11µM	8.9µM
Cn1cc(SCC(=O)N2CCN(c3ccccc3)CC2)c2ccccc21	u	u	n	x	39.8µM	n
CC(C)=CCC/C(C)=C/CO/N=C1/C[C@@H](O)[C@@H](O)[C@@H]2[C@@H]3C(=O)N(C(C)(C)C)C(=O)[C@H]3CC[C@@H]12	x	x	x	x	x	n
N#Cc1cc[n+](CC(=O)c2ccc(NC(=O)c3ccccc3)cc2)cc1	n	n	n	n	71µM	n
CCN1CCN(c2c(S(=O)(=O)c3ccc(C)c(C)c3)cnc3ccc(F)cc23)CC1	n	n	n	n	u	n
COc1cccc(C2C(C#N)=C(N)Oc3cc(C)n(Cc4ccccn4)c(=O)c32)c1OC (stereo unspecified)	n	n	n	n	n[2.33 µM]	n
COc1ccccc1N1CCN(C2CCN(S(=O)(=O)c3ccc4ccccc4c3)CC2)CC1	u	u	u	n	45µM	n
CC(=O)c1c(N2CCCCC2)nc(=O)n(-c2ccccc2)c1C	n	n	n	n	n	n
O=C(Cn1c(=O)oc2ccccc21)NCc1ccc(Cl)cc1	n	n	n	x	n	x
COc1ccccc1/C=C/C=N/Nc1cccc(C(=O)O)c1	u	n	n	x	n	n
Cc1sc2nc(C3CC3)nc(N3CCN(S(=O)(=O)c4ccc(F)cc4)CC3)c2c1C	n	n	n	n	n	n
COCCCn1c(SCC(=O)N2CCOCC2)nc2cc(Cl)ccc2c1=O	n	n	n	n	n[2.33 µM]	x
Cc1cc(C)n(CCc2nc(-c3ccc(F)cc3)cs2)n1	n	n	n	n	n	n
CN(C)S(=O)(=O)c1ccc(C(=O)NCc2ccc3[nH]c4c(c3c2)CCCC4)cc1	u	u	n	n	45µM	n
CCOc1ccc(OCC)c(NS(=O)(=O)c2cccc3nsnc23)c1	u	50.1µM	u	x	u	n
CCOC(=O)CNC(=O)c1sc(NC(=O)c2ccccc2)nc1C	n	n	n	n	n	n
COc1ccc(Br)cc1CN1CCC(N2CCCC2)CC1	u	31.6µM	u	n	25.1µM	u
CCOC(=O)c1cccc(NC(=O)CC(c2ccc(F)cc2)N2Cc3ccccc3C2=O)c1 (stereo unspecified)	n	n	n	x	n	x
CC(=O)Nc1nnc(C2=COCCO2)o1	22µM	79µM	n	n	n	n
CN(C)S(=O)(=O)c1ccc(-c2csc(N/N=C/c3ccco3)n2)cc1	n	n	n	n	28µM	n
C#C[C@]1(O)CCC2C3CCC4=C(CCC(=O)C4)C3CC[C@@]21C (stereo partly specified)	x	x	x	x	n[2.33 µM]	n
Cc1ccc(S(=O)(=O)NN=C2C3CC4CC(C3)CC2C4)cc1	n	n	n	n	u	x
CCCNC(=S)NCCN1CCCCC1	40µM	u	n	n	8.9µM	u
